Experiment [1] deals with Cytochrome P450 3A7 (Homo sapiens) (UniProt P24462). The experiment is described as follows: Cytochrome P450 family 3 subfamily A member 7 (CYP3A7) small molecule antagonists: luciferase biochemical qHTS assay (AID 1963596). Also: % is scaled to controls: 0 for no effect and ±100 for the full control effect; nearly all actives have a fitted effect of over 40% in size. To be noted: P450-Glo CYP3A7 enzyme luminescence, 1 h; series mostly up to 57.4 µM. Summed up: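 Luminescence read-out (relative luminescence units) after 20 min with detection reagent, which stops the reaction. Enzyme, proluciferin substrate and compound preincubated 10 min, RT; NADPH regeneration system then started 1 h reaction. Ketoconazole as positive control.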
Sequence of Cytochrome P450 3A7 (Homo sapiens) (P24462 whole entry, looked up): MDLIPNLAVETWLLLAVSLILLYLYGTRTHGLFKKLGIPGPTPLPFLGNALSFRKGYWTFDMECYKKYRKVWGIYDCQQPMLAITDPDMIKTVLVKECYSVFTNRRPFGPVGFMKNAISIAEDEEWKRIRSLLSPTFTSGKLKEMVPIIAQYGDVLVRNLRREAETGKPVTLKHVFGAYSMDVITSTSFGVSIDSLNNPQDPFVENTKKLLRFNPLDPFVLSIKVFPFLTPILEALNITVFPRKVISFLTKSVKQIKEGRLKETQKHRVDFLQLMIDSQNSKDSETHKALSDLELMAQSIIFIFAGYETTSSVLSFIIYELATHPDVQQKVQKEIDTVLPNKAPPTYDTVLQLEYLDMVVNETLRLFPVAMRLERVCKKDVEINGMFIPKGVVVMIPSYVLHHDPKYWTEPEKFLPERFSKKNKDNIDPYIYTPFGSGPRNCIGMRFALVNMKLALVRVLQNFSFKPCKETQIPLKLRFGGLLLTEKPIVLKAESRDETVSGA

Experiment [2] in a line: Viability qHTS for spleen associated tyrosine kinase inhibitor (SYKi) naive MV4-11 cells (AID 1963823). Also: nearly all actives have a fitted effect of over 40% in size. Also: potency is read from the fitted curve at half-maximal effect. The note with it: MV4-11 AML viability, CellTiter-Glo luminescence, 72 h; series mostly up to 45 µM. Summed up:
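Viability of MV4-11 AML cells lacking prior SYK inhibitor exposure is scored by CellTiter-Glo luminescence following 72 hr compound incubation at 37 C, 5% CO2, seeded at 500 cells per well.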

The nature of experiment [3]: Viability qHTS for spleen associated tyrosine kinase inhibitor (SYKi) drug resistant MV4-11 cells (AID 1963824). Also: nearly all actives have a fitted effect of over 35% in size. Also: potency is read from the fitted curve at half-maximal effect. To be noted: SYKi-resistant MV4-11 viability, CellTiter-Glo, 72 h; series mostly up to 45 µM. The method in brief:
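SYK-inhibitor-resistant MV4-11 AML cells were seeded at 500 per well onto compound and cultured 72 hours (37 °C, 5% CO2). CellTiter-Glo was then added, and after 10 min at room temperature, luminescence gave viability.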

The nature of experiment [4]: Cellular viability qHTS for adrenocortical cancer (ACC) cell line SW-13 (AID 1963989).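 Also: cells grown in serum-free medium with ITS supplement; % is scaled to controls: 0 for no effect and ±100 for the full control effect; nearly all actives have a fitted effect of over 65% in size.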 The note with it: SW-13 ACC cells viability, CellTiter-Glo, 48 h; activity (max response): active compounds read low. Summed up: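 48 h treatment, SW-13 in ITS/DMEM serum-free; doses up to 46 uM; readout CellTiter-Glo luminescence; curve fit four-parameter logistic.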
Experiment [5] can be described thus: Cellular viability qHTS for adrenocortical cancer (ACC) cell line NCI-H295R (AID 1963990).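 Also: 0% = DMSO only wells and -100% = full killing with cytotoxic reference compound; nearly all actives have a fitted effect of over 60% in size.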 To be noted: CellTiter-Glo ATP luminescence, 48 h; series mostly up to 46.1 µM. Summed up:
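Compound titrations (up to 46 uM final) are applied to NCI-H295R cultures for 48 h at 37C. Viable cell number is estimated by CellTiter-Glo signal, normalised to DMSO and doxorubicin controls.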

The source of these data is PubChem BioAssay (NCATS).

“And” between values parts separate entries of the source, which are not always exact repeats. Identical values can stand only once. Inconclusive results are not listed. Values without a mark were called inactive. The source made the active and inactive calls. Calls follow the shape of the dose curve; as a rule, active = well fitted curve in the direction sought with a large enough effect; inconclusive = small, poorly fitted or top-dose-only effect, or another doubt; inactive = no such curve, though single readings can be large; an effect the other way counts as inactive or inconclusive.

Regarding `CNC[C@H](O)c1cccc(O)c1`, the Potency result in experiment [1], in experiment [3] and in experiment [5] was “inactive” each time. Moreover, the Potency in experiment [2] was 531 nM (active). Also, the activity (max response) in experiment [4] is 10.6% and -8.09%.

In the case of `CCn1ccc(NS(=O)(=O)c2ccc(N)cc2)nc1=O`, the Potency entry in experiment [1], in experiment [2], in experiment [3] and in experiment [5] was “inactive” each time. In experiment [4], the activity (max response) is 11.1%.

With `Cn1c(=O)c2[nH]cnc2n(C)c1=O`, the Potency result in experiment [1], in experiment [2], in experiment [3] and in experiment [5] was “inactive” throughout. Further, the activity (max response) in experiment [4] is -5.93% and 14.5%.

With `Cc1cc(C)cc(NC(=O)Cc2ccc(OC(C)(C)C(=O)O)cc2)c1`, the Potency entry in experiment [1], in experiment [2], in experiment [3] and in experiment [5] was “inactive” in each case. In experiment [4], the activity (max response) is 8.53%.

In the case of `C[C@H]1O[C@@H](n2cc(F)c(=O)[nH]c2=O)[C@H](O)[C@@H]1O`, the Potency result in experiment [1] and in experiment [5] was “inactive” in each case. Besides, the Potency in experiment [2] was 3.76 µM (active) and 2.35 µM (active); in experiment [3], 2.11 µM (active) and 1.05 µM (active). In experiment [4], the activity (max response) is -3.76% and -5.78%.

Take `COc1ccc(CN(CCN(C)C)c2ncccn2)cc1`: the Potency entry in experiment [1], in experiment [2], in experiment [3] and in experiment [5] was “inactive” in each case. The activity (max response) in experiment [4] is -7.84%.
